The record followed here is PubChem BioAssay AID1508600 (Functional Genomics Laboratory (NCATS/FGL), 2020).

The whole screen tested about 53,000 sequences, of which about 3,700 (7%) were called active.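 The calls were made as follows: active = gene knockdowns whose robust z-score for IL-1 alpha signal is at least 2 or at most -2, so actives lie on both sides; inactive = the rest.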 The full list was thinned out, with actives kept by preference.

This test can be described thus: Components of the Cytosolic LPS Sensing Pathway: Gene Identification via Genome-wide siRNA Screen.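 Also: robust z of the log signal after scaling to non-targeting control siRNA wells of the plate.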 The note with it: RAW264.7 macrophages, IL-1a HTRF, actives lie on both sides, screened at 100 nM (by protocol), cells primed 5 h with Pam3CSK4 first. An outline of the steps: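 Three distinct siRNAs per gene were tested singly at 100 nM in RAW264.7 macrophages. Following Pam3CSK4 priming and 24 hour LipidA transfection, IL-1a secretion was read by HTRF.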
In general terms: TR-FRET usually uses a lanthanide donor and a delayed reading to cut background.
Turning to GGUGAAAUGGAUCGUCCUCTT against Nme8, the z-score was -0.926 (inactive).

Turning to CCGGAGUAACUCUCUAACATT against Apbb3, the z-score is -0.291 (inactive). Regarding CCCACUUGUCUACAGCCUATT against Olfr1505, the z-score was -2.65 (active). Next, GGACCAUACAUAUUCAAAATT against Aph1b: 0.0294 (inactive). Next, GGAGUUCGCACAGAAAUUCTT against Dhdh: -0.619 (inactive); GGCCAGAAGAACUAACAGUTT against Cept1: -0.11 (inactive); GCACCCUACCUGCUAAUGUTT against Slitrk1: 3.59 (active). Regarding GCCAUUGACUGUACAGGUUTT against Taar4, the z-score is 0.74 (inactive). As to GCCAGAACCGCAUAUUCUUTT against Cks2, the z-score was -0.481 (inactive). For the sequence GGUCAAGUCACUGGUGACGTT against Fabp3, the z-score was -1.73 (inactive). Regarding GCCAGACACUUAAUCCCGUTT against Unc13d, the z-score was 0.147 (inactive). Turning to AAUGGCAUAGGUCCUAUUATT against Tcaim, the z-score is -0.011 (inactive). GGAAUUCCUUACCUUCUUATT against Cyp2c65: the z-score is -0.269 (inactive). Consider GGGUCGUAAUGAGUUCUGGTT against Med1, for which the z-score is 0.83 (inactive). GGCUUGAUUGCAUCUUUAUTT against Ebpl: the z-score was -0.765 (inactive).

As to GCUGCUCAAUCGGAAAUACTT against Clk1, the z-score was -2.06 (active).

With GGAGAGUCUCCAGACUUUGTT against Med29, the z-score was -0.521 (inactive). For the sequence GCCAGUAAGGAAUUCAACUTT against C3, the z-score is -1.29 (inactive). On to GCUUACAUUAAAGGAUAUGTT against Rab5c, for which the z-score was 2.17 (active).

With GGAUGAAUGGAGAACUGAATT against Afap1l1, the z-score was -1.21 (inactive). As for GCAAAACCUAACUAUGUUUTT against Mterf3, the z-score is -0.879 (inactive). On to GGAGCGAGAAGGUAAAGUCTT against Pibf1, for which the z-score was 1.05 (inactive). As to GGGAGAAUUUUUGUGCAAGTT against Capza3, the z-score is 0.437 (inactive).

For the sequence GCACCGUGUCGUUGACUUGTT against Trim56, the z-score is 0.566 (inactive). Next, GGAUCAAAGGAAGAAGGGCTT against Zbtb24: -0.00585 (inactive); CCAGAAAACCAAACAACAGTT against Olfr1357: 0.287 (inactive); GGAGAGUGUGUUUUCAGGCTT against Bop1: 3.08 (active).

Turning to GGGUGAAGUAGGUGAAAAATT against H2-M10.6, the z-score was -0.361 (inactive). On to GCUCAUAUACACCAUUUCUTT against Tmem171, for which the z-score is -1.12 (inactive). With GGUAGCGAUGUUUUCUUAUTT against Nt5dc3, the z-score was 1.66 (inactive).
